Bioassay records (PubChem)
Shown are actives, neighbours in structure and some others; about 19% of the full set was active somewhere.
ELG1 DNA repair: blocks ELG1-dependent DNA repair in HEK293T cells. Potency, µM (top dose mostly 46.1 µM), usual class: inhibitors. hit rate 2.3% among 330,000. HEK293T ELG1-luciferase reporter, luminescence, 16 h; DNA damage induced by 5-fluorouridine. AID 504467; also: nearly all actives have a fitted effect of over 55% in size
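5-Fluorouridine DNA damage + compound/DMSO, 2,000 cells/well, 16 h, 37 °C/5% CO2. ONE-Glo, 30 min RT, luminescence. Readout = decrease in reporter signal.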
IL1B secr inh: blocks inflammasome-driven IL-1 beta release. THP-1 LPS/ATP IL-1B secretion, AlphaLISA, 16 h; stronger effect = lower value. activity change, % at 57.5 µM. hit rate 4.7% among 360,000; in the data active = activity change below about -50%; inconclusive = mostly about -30% to -49%
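Secreted IL-1B measured by AlphaLISA bead assay after 16 h compound exposure of THP-1 cells; compounds (final up to 57.5 uM) added 1 h before LPS (250 ng/mL) and ATP (1.25 mM) stimulation; lower signal means less secretion.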
DT40 TDP1 no CPT: qHTS for Inhibitors of human tyrosyl-DNA phosphodiesterase 1 (TDP1): qHTS in cells in absence of CPT; DT40 Tdp1-/- hTDP1 cells, no CPT, ATP luminescence, 48 h; Potency, µM (top dose mostly 46.2 µM), actives largely listed as inhibitors; hit rate 15% among 420,000; AID 686978, 2013; also: nearly all actives have a fitted effect of over 55% in size
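Camptothecin absent (DMSO only). Human TDP1-complemented DT40 knockout cells, 400 cells/well, 37 °C for minimum 48 hr; ATP measured via CellTiter-Glo, 30 min dark incubation, luminescence.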
TDP1 block: blocks human tyrosyl-DNA phosphodiesterase 1. recombinant TDP1, AlphaScreen DNA substrate cleavage. Potency, µM (series often up to 130 µM), most hits filed as inhibitors. Q9NUW8. hit rate 0.28% among 350,000. AID 485290; also: nearly all actives have a fitted effect of over 40% in size
Target sequence (Q9NUW8 whole entry, looked up): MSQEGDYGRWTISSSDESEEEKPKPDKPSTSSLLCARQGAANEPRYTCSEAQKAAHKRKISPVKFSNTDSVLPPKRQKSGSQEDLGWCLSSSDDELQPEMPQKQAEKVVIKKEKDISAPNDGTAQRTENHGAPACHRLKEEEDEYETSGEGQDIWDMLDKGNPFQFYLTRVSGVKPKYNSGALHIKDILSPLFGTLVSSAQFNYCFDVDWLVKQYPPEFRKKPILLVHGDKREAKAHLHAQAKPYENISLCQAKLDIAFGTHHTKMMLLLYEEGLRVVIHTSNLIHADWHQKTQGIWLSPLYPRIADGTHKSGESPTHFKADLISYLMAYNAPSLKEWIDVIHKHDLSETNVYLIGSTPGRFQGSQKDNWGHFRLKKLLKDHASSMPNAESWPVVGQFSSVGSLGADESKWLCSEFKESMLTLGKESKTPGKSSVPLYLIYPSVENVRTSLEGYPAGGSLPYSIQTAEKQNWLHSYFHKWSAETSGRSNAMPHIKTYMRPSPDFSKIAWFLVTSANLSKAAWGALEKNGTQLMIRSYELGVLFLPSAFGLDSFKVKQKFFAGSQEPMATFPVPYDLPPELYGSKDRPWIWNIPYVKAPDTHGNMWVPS
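Steps: enzyme plus compound, 15 min RT; add biotin/phosphotyrosine-FITC oligonucleotide (15 nM final), react 5 min; add donor/acceptor beads (10 ug/ml final), 10 min; read AlphaScreen. Tdp1 at 1 nM final.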
TDP1 cell CPT: DT40-hTDP1 cell growth loss with CPT | hit rate 12% among 420,000 | chicken DT40 Tdp1-/-;hTDP1 cells + 20 nM CPT, ATP luminescence, 48 h | Potency, µM (highest dose often 46.2 µM), hits mostly inhibitors; also: nearly all actives have a fitted effect of over 55% in size
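Chicken DT40 Tdp1-/- cells stably complemented with human TDP1 were seeded at 400 cells/well in medium containing 20 nM camptothecin, exposed to pin-transferred compounds, and grown at 37 °C for at least 48 hr. Viability was read as ATP luminescence.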
Giardia kill: kills Giardia lamblia; Giardia lamblia trophozoite viability; activity change, % at 7.66 µM, hits read low; hit rate 0.15% among 340,000; AID 540267; in the data active = activity change below about -80%; inconclusive = between about -30% and that limit;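 also: parasites exposed to compound for two days anaerobically before the ATP read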
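ATP-content bioluminescence gauges trophozoite survival. Cells (100/well) receive compound and incubate anaerobically for 48 hrs at 37 deg C; detection reagent follows for 15-30 min at room temperature.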
Hits are given with their value; . = inactive; ? = inconclusive; / = not tested or not shown; [ ] = remark or other dose. Unless noted, calls follow the shape of the dose curve; as a rule, active = well fitted curve in the direction sought with a large enough effect; inconclusive = small, poorly fitted or top-dose-only effect, or another doubt; inactive = no such curve, though single readings can be large; an effect the other way counts as inactive or inconclusive.

SMILES	ELG1 DNA repair	IL1B secr inh	DT40 TDP1 no CPT	TDP1 block	TDP1 cell CPT	Giardia kill
CCCCOC(=O)NC1CCc2cc(OC)c(OC)c(OC)c2-c2ccc(SC)c(=O)cc21 (centres undefined)	/	.	0.015µM	/	0.016µM	.
COc1ccc(CCNC(=O)CCc2c(C)nc3c4c(C)cc(C)nc4nn3c2C)cc1OC	/	/	16µM	.	?	/
COc1ccc(C(=O)C2CCN(C(=S)Nc3ccc(F)cc3)CC2)cc1	?	-63	.	.	.	.
Cc1ccc2nc(-c3ccc(Cl)cc3)cc(C(=O)OCC(=O)c3ccccc3)c2c1	/	/	21µM	.[12.3 µM]	?	/
CCNc1ccc(C(=O)OCC)cc1NC(=O)c1cccc(S(=O)(=O)N(C)c2ccccc2)c1	7.3µM	.	4.6µM	.	16µM	.
Cc1cc(/C=N/NC(=O)c2ccoc2C)cc(C)c1O	/	.	.	/	.	/
O=C(Nc1ccc(OCC(F)(F)C(F)F)c(C(F)(F)F)c1)c1ccccc1	/	?	23.1µM	/	23.1µM	.
O=C(CSc1ccc2nnc(-c3ccc(Cl)cc3)n2n1)N1CCCc2ccccc21	?	.	23µM	.	.	.
CCc1cccc(C)c1NC(=O)C(CC)Sc1nc2ccncc2[nH]1 (centres undefined)	/	/	?	.	?	/
CNc1ccc(-c2cccc([N+](=O)[O-])c2)cn1	/	.	?	/	?	/
Cc1oc(-c2ccccc2Cl)nc1CS(=O)(=O)CC(=O)NC(C)c1ccccc1 (centres undefined)	.	.	23.1µM	.	?	.
CCOCCCNC(=O)/C(C#N)=C/c1ccc(Cl)c([N+](=O)[O-])c1	?	.	7.3µM	.	2.6µM	.
Cc1ccc2ncc(C)c(C)c2c1	/	/	.	/	.	/
Cc1cccc(C)c1OCC(=O)Nc1nc(-c2ccc(Br)cc2)ns1	/	/	16.4µM	.	?	/
COc1ccc(NC(=O)Cn2c(-c3ccc(F)cc3)cc(C(C)=O)c2C)c(OC)c1	/	/	.	.	.	/
CCN(CC)S(=O)(=O)c1ccc(Cl)c(C(=O)Nc2cc(C)nn2-c2ccccc2)c1	?	.	?	.	18µM	.
CCC(=O)C1=C(c2ccc(Cl)cc2)N(C(=O)CC)n2c(C)nnc2S1	/	/	7.31µM	.	8.2µM	/
O=C(Nc1ccc2c(c1)OCCO2)c1cc2sccc2n1Cc1ccccc1	?	?	?	.	18µM	.
Cc1cccc(C2CC(=O)Nc3cc4c(cc32)OCO4)c1 (centres undefined)	/	/	21µM	.[12.3 µM]	?	/
Cc1onc(-c2c(Cl)cccc2Cl)c1C(=O)N/N=C(\N)COc1ccc(Cl)cc1	?	.	5.17µM	.	5.17µM	.
Cc1ccc(-c2csc3ncnc(N4CCN(C(=O)c5ccco5)CC4)c23)cc1	16µM	.	?	.	?	.
COc1ccc(C2C=C3CN(C(=O)OC(C)(C)C)S(=O)(=O)C3CC2OC(=O)c2cccc(C)c2)cc1 (centres undefined)	/	/	/	.	/	.
CC(C)[C@@H](NC(=O)OC(C)(C)C)c1cc(C(=O)c2c(-c3ccccc3)[nH]c3ccccc23)c(N)s1	/	?	18µM	/	18µM	/
Cc1nn(C)c(Cl)c1CN1CCN(C2CCCC2)C(CCO)C1 (centres undefined)	.	.	.	.	.	.
Cc1ccc2nc(-c3ccc(-c4cccc(Cl)c4)cc3)c(NCc3ccccc3)n2c1	.	.	?	.	?	.
SMILES	ELG1 DNA repair	IL1B secr inh	DT40 TDP1 no CPT	TDP1 block	TDP1 cell CPT	Giardia kill
O=C(Cn1cncn1)NCc1ccc(Cl)cc1	.	.	.	.	.	.
COc1ccc(OC)c(-n2c(=S)[nH]c3cc(C(=O)NCCCN4CCCC4=O)ccc3c2=O)c1	.	/	/	.	/	/
NC(c1csc(NC(=O)Nc2ccccc2)n1)C1CCCCC1 (centres undefined)	/	?	15µM	/	?	/
Cc1[nH]n(-c2ccccc2)c(=O)c1/C=N/O	.	.	.	.	.	.
Cc1cnc(C)c(-c2ccc3c(c2)CC(CNC(=O)Cc2c(C)[nH]c4ccccc24)O3)n1 (centres undefined)	/	/	0.92µM	/	0.52µM	/
Cc1ccc(S(=O)(=O)N2CCCCC2)cc1C(=O)N(C)CC(=O)Nc1ccc(Cl)c(C(F)(F)F)c1	?	-56	?	.	?	.
O=S1(=O)N=C(OCc2ccccc2)c2ccccc21	/	/	/	.	/	/
CCN(c1ccccc1)S(=O)(=O)c1cccc(C(=O)NCC(c2ccc(F)cc2)N2CCOCC2)c1 (centres undefined)	/	.	10µM	/	23µM	.
Cc1cc(C)cc(NC(=O)C(=S)NCc2ccccc2)c1	.	.	.	.	.	.
O=C(Cc1ccc(Cl)cc1)Oc1cccc2cccnc12	.	-100	0.82µM	.	0.29µM	.
O=C(COc1ccc2c3c(c(=O)oc2c1)CCCC3)N1C[C@H]2C[C@@H](C1)c1cccc(=O)n1C2	?	.	.	/	.	.
C#CCOC(=O)Nc1cnccc1C(F)(F)F	.	.	.	.	.	.
COC(=O)c1c(C)[nH]c(O)c1C=Nc1ccc(Oc2ccccc2)cc1	?	.	?	.	.	.
CC[C@@]12C(=O)N(c3cccc(F)c3)C(=O)N1[C@H](c1ccc(Cl)cc1)[C@@H]1C(=O)N(C3CCCCC3)C(=O)[C@@H]12	.	.	?	.	?	.
CCOC(=O)CN1C(c2ccc(O)cc2)Nc2ccc(Br)cc2C1c1ccccc1 (centres undefined)	?	-102	?	.	15µM	.
Cc1cc(Nc2cc(F)ccc2C)nc(-n2nc(C)cc2C)n1	/	/	5.2µM	.	5.2µM	/
CC(=O)N[C@@H](Cc1c[nH]c2ccccc12)C(=O)OCC(=O)Nc1cc(C)on1	/	.	.	/	.	.
CC(C)C[C@@H](CN1CCC[C@@H]1CN1C(=S)NC[C@@H]1Cc1ccc(O)cc1)N1C[C@H](Cc2ccccc2)N(CCc2ccccc2)C1=S	/	.	?	/	?	/
Cc1[nH]n(-c2ccc([N+](=O)[O-])cc2)c(=O)c1/C=N/N1CCOCC1	?	.	?	.	12µM	.
Cc1cc(Nc2ccccc2C)nc(-n2nc(C)cc2C)n1	/	/	5.2µM	.	4.6µM	/
O=C(NCc1ccccc1)C(c1ccc(F)cc1)N(C(=O)c1csnn1)C1CC1 (centres undefined)	.	.	.	.	.	.
Cn1c(=O)c2c(nc(Sc3ncccn3)n2Cc2ccccc2Cl)n(C)c1=O	?	.	?	.	?	.
CN(C)CC1CCCCC1OC(=O)/C=C/c1ccccc1 (centres undefined)	.	?	.	.	.	.
O=C1Nc2ccccc2-c2nnnn2C1N1CCC(Cc2ccccc2)CC1 (centres undefined)	/	.	18µM	/	?	/
c1ccc(Nc2nc(N3CCCCC3)nc(N3CCNCC3)n2)cc1	.	-65.3	18.4µM	.	29.1µM	.
O=C(c1cccs1)N1CCCC1	.	.	.	.	.	.
